From PubChem BioAssay AID485297 (National Center for Advancing Translational Sciences (NCATS), 2010)
Among all 320,000 compounds or so, about 9,100 (2.8%) were called active. Not shown: some 3% with an inconclusive outcome. The list comes from a sample in which actives are over-represented; it also holds similar structures and randomly drawn compounds. Values without a mark were called inactive. Calls follow the shape of the dose curve; as a rule, active = well fitted activation curve with a large enough effect; inconclusive = small, poorly fitted or top-dose-only effect; inactive = no such curve, though single readings can be large or run the other way.

assay: qHTS Assay for Rab9 Promoter Activators; conditions: Huh7 Rab9 promoter-luciferase reporter, luminescence, 24 h; series mostly up to 9.22 µM; activation, negative = inhibition: at the top concentration; also: nearly all actives have a fitted effect of over 60% in size; as to activation, negative = inhibition: % of control where 0% means no effect
Procedure, shortened: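 Rab9 promoter-driven luciferase in stably transfected Huh7 cells; 1500 cells/well rested 2 h, exposed to compound in DMSO for 24 h at 37 °C, 5% CO2. Luminescence read 10 min after adding luciferase reagent at ambient temperature.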
Potency is read from the fitted curve at half-maximal effect.

Row | Compound | activation, negative = inhibition | Potency
1 | O=C(CN1CCC(O)(c2cccc(C(F)(F)F)c2)CC1)NCCc1ccccc1 | -1.32% | 
2 | O=C(OCC(=O)N1CCCCCC1)c1cnc(Cl)c(Cl)c1 | 2.37% | 
3 | CC(C)(C)C(=O)OCc1nc(-c2ccc(O)c(O)c2)cs1 | 9.03% | 
4 | O=C(Nc1ccc(F)cc1)c1cc2c(s1)CCCC2 |  | 1260 nM (active)
5 | COc1ccc(CN(Cc2ccco2)S(=O)(=O)c2ccc(S(=O)(=O)N3CCCC3)cc2)cc1 | -0.878% | 
6 | O=C(NCc1ccccc1CN1CCCC1)c1cccc(S(=O)(=O)Nc2ccc(F)cc2)c1 | -1.74% | 
7 | COc1ccc(-c2nc3ccccc3c(=O)n2CCc2ccc(O)cc2)cc1 | -5.76% | 
8 | CN1CCN(C(=O)c2cnn(-c3ccccc3)c2NC(=O)c2ccc([N+](=O)[O-])cc2)CC1 | -0.171% | 
9 | Cc1ncc(CC(=O)n2cc(C(=O)c3cc(Cl)ccc3O)cn2)s1 | 3% | 
10 | COc1ccc(CCNC(=O)CCc2ccccc2O)cc1OC | 19.5% | 
11 | Cc1cccc(-c2noc(-c3ccc(F)cc3)n2)c1 |  | 224 nM (active)
12 | Cc1ccc(S(=O)(=O)N(C)C)cc1NC(=O)c1ccc(-n2cncn2)c([N+](=O)[O-])c1 | -2.73% | 
13 | O=C(COC(=O)c1cccc(Cl)c1)NC1CCCCCCC1 | 0.046% | 
14 | CSc1nc2ccc(NC(=O)c3c(F)cccc3F)cc2s1 |  | 3550 nM (active)
15 | COc1ccccc1S(=O)(=O)NCc1ccc(C(=O)N(C)Cc2ccc(F)cc2)cc1 | 2.36% | 
16 | COc1ccc(/C=C2\SC(=O)N(CCC(=O)NC3CCS(=O)(=O)C3)C2=O)cc1 (stereo unspecified) |  | 2510 nM (active)
17 | O=C(Nc1ccc(-c2csc(Nc3cccc(C(F)(F)F)c3)n2)cc1)c1cccc(C(F)(F)F)c1 | -13.6% | 
18 | CC(=O)c1c(C)[nH]c(C(=O)OCC(=O)Nc2c(C)cccc2C)c1C | -11.3% | 
19 | COCC(C)NC(=O)c1ccc(-n2nc(C(F)(F)F)cc2-c2cccs2)cc1 (stereo unspecified) | -0.235% | 

Row | Compound | activation, negative = inhibition | Potency
20 | O=C(CCN1C(=O)c2ccncc2C1=O)Nc1ccc2c(c1)OCCO2 | 2.25% | 
21 | Cc1cccc(NC(=O)CN2CCN(C(=O)C3CCN(C(=O)/C=C/c4ccccc4)CC3)CC2)c1C | -2.92% | 
22 | CCOc1ccc(Nc2nc(Cl)nc(N3CCN(c4ccc(OC)cc4)CC3)n2)cc1 | -7.09% | 
23 | CCc1ccccc1OCC(=O)Nc1ccc(C)c(S(=O)(=O)N2CCCCCC2)c1 | 0.199% | 
24 | CCN1C(=S)N[C@@H](c2cccc(C(F)(F)F)c2)C(C(=O)OC)=C1C | -0.0689% | 
25 | Cc1cccc(S(=O)(=O)CC(=O)Nc2nc(-c3ccccc3)cs2)c1 | 7.63% | 
26 | NS(=O)(=O)c1ccc(CNC(=O)c2cccc(S(=O)(=O)N3CCc4ccccc43)c2)cc1 | -5.28% | 
27 | COc1cc2c(cc1OC)C(=O)NCC(C)(C)O2 | 0.04% | 
28 | Cc1cc(NC(=O)COc2ccccc2C#N)no1 |  | 3550 nM (active)
29 | COc1ccc(C(=O)N2CCN(c3ncccn3)CC2)cc1S(=O)(=O)N1CCOCC1 | -2.99% | 
30 | CC(NC(=O)Nc1ccc2c(c1)OCO2)c1ccncc1 (stereo unspecified) | -3.45% | 
31 | Cc1ccc(C(=O)/C=C/Nc2ccc(S(=O)(=O)Nc3onc(C)c3C)cc2)cc1 | 2.91% | 
32 | COc1ccccc1OCCNC(=O)C(CCSC)NC(=O)COc1ccccc1 (stereo unspecified) | 13% | 
33 | CCN(c1ccccc1)S(=O)(=O)c1ccc(OCC(=O)N2CCCC2)cc1 | 1.98% | 
34 | COCCN(Cc1ccccc1)C(=O)Cc1ccc(S(=O)(=O)N2CCOCC2)s1 | -1.26% | 
35 | O=C(Nc1ncccc1O)c1ccc(S(=O)(=O)N2CCCC2)cc1 | 0.0374% | 
36 | Cc1nn2cc(-c3ccc(Cl)cc3)cnc2c1Br |  | 1120 nM (active)
37 | COc1ccccc1-n1c(-c2cc(-c3ccco3)[nH]n2)n[nH]c1=S | -0.896% | 
38 | COc1cc([C@H](Cc2ccccc2)NC(C)=O)oc(=O)c1 | 3.07% | 

Row | Compound | activation, negative = inhibition | Potency
39 | CC(Oc1ccc(F)cc1F)C(=O)/C=C/N(C)C (stereo unspecified) | -3.13% | 
40 | CCN(CC)S(=O)(=O)c1ccc(-c2cn3ccc(C)cc3n2)cc1 |  | 2240 nM (active)
41 | CC(OC(=O)/C=C/c1ccccc1)C(=O)NC1CCCCC1C (stereo unspecified) | -4.92% | 
42 | COC(=O)c1ccc(/C=N/N2C(C)CCCC2C)cc1 (stereo unspecified) |  | 2240 nM (active)
43 | CC(=O)Oc1ccc2c(=O)oc(-c3ccc([N+](=O)[O-])cc3)nc2c1 | -3.36% | 
44 | Cc1cc(NC(=O)CSc2nnc(-c3ccc(Cl)s3)o2)no1 | -1.01% | 
45 | COc1cccc(-c2nnc(SCCOc3ccc4c(C)cc(=O)oc4c3)o2)c1 | 0.56% | 
46 | O=C(NCCc1c[nH]c2ccccc12)c1cccc(Br)c1 | -1.43% [at 1.84 µM] | 
47 | Cc1cc(N2CCOCC2)nc(-c2ccc(Br)cc2)n1 | 1.71% | 
48 | COc1ccc(NS(=O)(=O)c2cc(NC(=O)COc3ccccc3F)ccc2OC)cc1 | 1.94% | 
49 | O=C(/C=C/NCc1ccc(F)cc1)c1ccccc1 | 4.92% | 
50 | Cc1ccoc1C(=O)Nc1cccc(Oc2ccccc2)c1 |  | 3980 nM (active)
51 | CSc1ncccc1C(=O)Nc1ccc2c(c1)OCO2 | -1.7% | 
52 | CCCCN(C(=O)c1ccc(S(=O)(=O)N2CCOCC2)cc1)C1CCS(=O)(=O)C1 (stereo unspecified) | 1.73% | 
53 | COC(=O)[C@]1(C)CCC[C@@]2(C)C3CC[C@]4(OC(C)=O)C[C@@]3(CCC21)CC4=NO (stereo partly specified) | 0.822% | 
54 | COc1cc2c(cc1OC)CC1(CCCCC1)N=C2 | -4.73% | 
55 | CCC1CCC2(CC1)NC(=O)N(CC(=O)Nc1ccc(OC)cc1)C2=O (stereo unspecified) | -5.48% | 
56 | COc1ccc(/C=N/Nc2nc(-c3ccc(C)cc3)c(C#N)c(=O)[nH]2)cc1 | 4.07% | 
